High-throughput results deposited in PubChem BioAssay by National Center for Advancing Translational Sciences (NCATS).
This excerpt belongs to a sample that is enriched for hits.
ASM inhibitor: human S-ASM enzyme inhibition | P17405 | hit rate 0.006% among 340,000 | Potency, µM (doses to about 57.5 µM), for the others: top-dose activity change, negative = inhibition, actives largely listed as inhibitors | placental ASM, HMU-PC fluorogenic substrate, 60 min; also: potency is read from the fitted curve at half-maximal effect
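Steps: dispense placental human ASM, pin compound, wait 10 min at room temperature, add HMU-PC0 substrate at 9 uM final, incubate 60 min at 37 °C, add stop solution raising pH to 10, read fluorescence.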
ClpP mod: qHTS Assay for Activators of ClpP; ATP-dependent Clp protease proteolytic subunit (Bacillus subtilis (strain 168)), P80244; purified B. subtilis ClpP, FRET peptide cleavage, 20 min; Potency, µM (series often up to 57.5 µM), for inactives: at the top dose activity change, negative = active; hit rate 1.9% among 340,000; AID 651965, 2013; active = well fitted falling curve with a large enough effect; inconclusive = small, poorly fitted or top-dose-only effect; inactive = no such curve, though single readings can be large or run the other way; also: potency is read from the fitted curve at half-maximal effect; the source files actives as falling curves though it sought activators and does not explain the sign; nearly all actives have a fitted effect of over 65% in size
Target sequence (P80244 whole entry, looked up): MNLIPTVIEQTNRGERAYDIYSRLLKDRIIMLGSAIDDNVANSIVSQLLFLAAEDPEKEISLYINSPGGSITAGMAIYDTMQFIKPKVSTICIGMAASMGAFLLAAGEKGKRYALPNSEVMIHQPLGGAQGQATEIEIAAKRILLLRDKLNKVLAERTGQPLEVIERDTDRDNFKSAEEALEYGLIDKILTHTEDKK
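FRET quenching reversal measured ClpP activation: 10 microg/mL B. subtilis ClpP at pH 8 with the FRET-FV decapeptide, read at 430 nm after 320 nm excitation. The 20-min minus 0-min signal was scaled between DMSO/no-enzyme wells and ADEP (5.8 microM final).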
Mito fusion act: mitochondrial division inhibition or fusion activation | hit rate 0.23% among 320,000 | Potency, µM (highest dose often 46.1 µM), without a hit: top-dose growth rescue (activation), actives largely listed as activators | S. cerevisiae fusion-defective mutant growth rescue, CellTiterGlo 48 h | AID 485298; also: potency is read from the fitted curve at half-maximal effect; % of control where 0% means no effect; nearly all actives have a fitted effect of over 45% in size
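S. cerevisiae fusion-defective temperature-sensitive mutants (e.g. fzo1-1, mgm1-5) grown 48 h at 37C in YPEG (ethanol/glycerol non-fermentable) medium with 23 nl compound per well; growth rescue read as CellTiterGlo luminescence.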
mIDH1 inhibitor: inhibitors of human mutant IDH1 R132H. IDH1-R132H enzyme, NADPH consumption, diaphorase/resazurin fluorescence. hit rate 0.093% among 390,000. Potency, µM (doses to about 76.6 µM), without a hit: at the top dose activity change, negative = inhibition, actives largely listed as inhibitors. O75874; also: potency is read from the fitted curve at half-maximal effect; % is scaled to controls: 0 for no effect and ±100 for the full control effect; nearly all actives have a fitted effect of over 65% in size
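IDH1-R132H (0.5 ug/mL dispensed) in pH 7.5 Tris buffer was preincubated 30 min with compound, then given a substrate mix of 0.016 mM NADPH and 2 mM alpha-KG for 80 min at room temperature; remaining NADPH was read by diaphorase/resazurin fluorescence.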
LDHA block: blocks human lactate dehydrogenase A; activity change, % (values are at about 110 or 230 µM); hit rate 0.15% among 480,000; AID 1347041; P00338; purified LDHA, NADH/diaphorase-resazurin fluorescence; hits give low values; in the data active = activity change below about -30%; inconclusive = mostly about -25% to -30%;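 also: plate controls were DMSO wells for no effect and wells without enzyme for full effect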
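Enzyme activity of human lactate dehydrogenase 5 (2 nM; 0.06 mM NADH, 0.2 mM pyruvate, 5 min, RT) is measured via a resazurin/diaphorase fluorescence readout of residual NADH.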
RGS4 inhibitor: inhibitors of human regulator of G protein signaling 4 | AID 504845 | P49798 | Transcreener GDP fluorescence polarization, RGS4-accelerated GTP hydrolysis | Potency, µM (highest dose often 114 µM), for inactives: at the highest dose activity change, negative = inhibition, most hits filed as inhibitors | hit rate 0.039% among 390,000; also: potency is read from the fitted curve at half-maximal effect; % is scaled to controls: 0 for no effect and ±100 for the full control effect; nearly all actives have a fitted effect of over 75% in size
Target sequence (P49798 whole entry, looked up): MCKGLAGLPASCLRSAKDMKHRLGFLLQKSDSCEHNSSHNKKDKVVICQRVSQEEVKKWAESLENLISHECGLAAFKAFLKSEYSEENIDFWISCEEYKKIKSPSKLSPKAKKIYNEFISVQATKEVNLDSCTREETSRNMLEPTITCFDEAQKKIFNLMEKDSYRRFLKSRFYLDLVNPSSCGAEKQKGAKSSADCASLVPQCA
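MLSMR compounds (23 nl, pin-transferred) preincubated 10 min at room temperature with a 500nM (2x) first reagent, then RGS4 at 900nM (2x) plus Transcreener GDP mix added; fluorescence polarization (620/688 nm) read before and after 90 min at 30 °C.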
An asterisk follows results filed as active; i = inactive; ? = inconclusive; · = no result given; [ ] = remark or other dose. Unless noted, calls follow the shape of the dose curve; as a rule, active = well fitted curve in the direction sought with a large enough effect; inconclusive = small, poorly fitted or top-dose-only effect, or another doubt; inactive = no such curve, though single readings can be large; an effect the other way counts as inactive or inconclusive.

SMILES | ASM inhibitor | ClpP mod | Mito fusion act | mIDH1 inhibitor | LDHA block | RGS4 inhibitor
CCCCc1ccc(N/C=C/C(=O)c2ccc(OCC)cc2)cc1 | · | · | · | · | 0 | ·
Cc1ccc(S(=O)(=O)N2CCC(C(=O)NCCCn3ccnc3)CC2)cc1 | · | 16µM* | 2% | 1% | -3 | -29%
Nc1c(C(=O)NCCN2CCOCC2)c2nc3ccccc3nc2n1-c1ccccc1 | i | 11µM* | 23% | 6% | 2 | 4%
CCOc1ccc(CCNC(=O)CSc2cc(=O)n(CC)c3ccccc23)cc1OCC | 1% | 32µM* | -6% | 5% | 4 | -17%
CC(=O)c1ccccc1OCc1ccccc1 | · | · | · | · | 11 | ·
CCc1cc(=O)oc2cc(OCC(=O)NCc3ccncc3)ccc12 | · | · | · | · | -1 | ·
CCN(C(=O)COC(=O)c1c2c(nc3ccccc13)/C(=C/c1ccccc1)CC(C)C2)C1CCS(=O)(=O)C1 (stereo not given) | 192% | ? | 20µM* | 7% | 6 | 22%
O=[N+]([O-])c1cc(S(=O)(=O)C(F)(F)F)ccc1Sc1nc2ccccc2[nH]1 | -13% | 25µM* | -3% | 5% | 2 | -18%
COc1ccccc1N1CCN(CC(=O)Nc2ccc(CN3CCCCC3)cc2)CC1 | 2% | -1% | -2% | 2% | -46* | -4%
COc1ccc(NC(=O)C2C3C=CC4(O3)C2C(=O)N(CCN2CCCCC2)C4C(=O)NC2CCCC(C)C2C)cc1 (stereo not given) | -1% | · | 32µM* | 15% | 3 | 6%
Cc1ccc(C(=O)CC2(O)C(=O)N(Cc3ccc4c(c3)OCO4)c3ccccc32)cc1 (stereo not given) | -5% | 16µM* | 27% | 9% | -3 | 8%[11.4 µM]
CCCC(=O)OCCNc1c(C(=O)OCC)cnc2c(Cl)c(Cl)ccc12 | · | · | · | · | 1 | ·
CCOC(=O)c1nnc2c(-c3ccc(Br)cc3)c(C)nn2c1C | · | · | · | · | 1 | ·
CCCCn1nc(C(=O)Nc2nc3c(C)cccc3s2)c2ccccc2c1=O | · | · | · | · | -6 | ·
O=C(CCn1c2c(c3ccccc31)CCCC2)NNC(=O)c1ccccc1C(=O)O | 2% | -2% | 6% | 0% | -1 | 20%
Cc1ccc(S(=O)(=O)N2CCN(Cc3cccc4cccnc34)CC2)cc1 | · | · | · | · | -3 | ·
Cc1cc(C)n2nc(-c3ccc(Br)cc3)cc2n1 | -13% | 5% | 4% | 2% | -1 | -3%
O=C(Nc1ccc2nc(N3CCOCC3)sc2c1)c1n[nH]c(=O)c2ccccc12 | · | · | · | · | 7 | ·
COc1ccc(-c2c(NC(=O)c3cccc(OC)c3)sc3ccccc3c2=O)cc1 | · | · | · | · | 11 | ·
COCCn1c(N)c(C(=O)NCc2cccs2)c2nc3ccccc3nc21 | i | 32µM* | 16% | 3% | 9 | 5%
CCC(C)(C)NC(=O)C(c1ccccc1F)N(Cc1ccco1)C(=O)Cn1nnc2ccccc21 (stereo not given) | 0% | ? | 10µM* | -18% | -2 | 4%
Cc1c(C(=O)OC(C)C)sc2nc[nH]c(=O)c12 | 3% | ? | 8% | 0% | -3 | -5%
COc1cccc2cc(-c3cc(=O)oc4ccc(C)cc34)oc12 | · | · | · | · | 0 | ·
CC(C)CNc1oc(-c2ccc(S(=O)(=O)N(C)C)cc2)nc1C#N | · | · | · | · | -3 | ·
CC(C)=CCN1CCN(Cc2cccn2-c2ccccn2)CC1CCO (stereo not given) | -1% | 28µM* | 25% | 1% | -10 | 19%
SMILES | ASM inhibitor | ClpP mod | Mito fusion act | mIDH1 inhibitor | LDHA block | RGS4 inhibitor
COc1cc(SC)ccc1C(=O)OCC(=O)NC(=O)NCc1ccco1 | · | · | · | · | -7 | ·
COc1ccccc1C(NC(=O)CC(C)C)c1c(O)ccc2ccccc12 (stereo not given) | 10% | 35µM* | 2% | -1% | -2 | -4%
Cc1cc(OCc2nn[nH]n2)c2c(C)c(Cc3ccccc3)c(=O)oc2c1 | 12% | 32µM* | 6% | ? | -1 | -10%
O=S(=O)(N1CC=C(c2c[nH]c3cc(F)ccc23)CC1)N1CCCCCC1 | · | · | · | · | 13 | ·
N#CC1=C(N)N2C(=C(C#N)C13CCN(Cc1ccccc1)CC3)Nc1ccccc12 | i | 32µM* | -8% | 3% | -2 | 23%
N#Cc1nc(-c2ccc(COc3ccccc3)o2)oc1NCc1ccccc1 | · | 20µM* | · | -15% | -3 | 7%
O=C1c2cccc(OCC(=O)N3N=C(c4cccs4)CC3c3ccc(F)cc3)c2CCN1Cc1cccnc1 (stereo not given) | -6% | 28µM* | 10% | -3% | -4 | -2%
COc1ccc(-c2ccc(-c3noc(C(C)C)n3)c(OC)n2)cc1 | 5% | 56% | -6% | 10% | 3 | -16%
Cc1ccc(C(=O)Nc2cc3c(cc2N2CCCCC2)n(C)c(=O)n3C)cc1 | -2% | -2% | ? | -9% | -1 | 0%[56.9 µM]
CCOC(=O)Cc1c(C)nc2c(-c3ccccc3)c[nH]n2c1=O | 2% | 16µM* | 1% | 10% | 0 | 6%[11.4 µM]
CN(C)CCNC(=O)/C(=C/c1ccc(-c2ccc(Cl)cc2)o1)NC(=O)c1ccccc1 | 60% | 16µM* | -8% | 3% | -5 | -7%
COC(=O)C1=CN(C)C=C(C(=O)OC)C1c1ccccc1OCc1ccccc1 | · | · | · | · | 8 | ·
COc1cccc(C(=O)Nc2oc3ccc(Cl)cc3c(=O)c2-c2ccc3c(c2)OCO3)c1 | · | · | · | · | 8 | ·
CCOC(=O)c1cc(-c2ccc(C#N)cc2)nc2c1c(C)nn2CCC#N | 29% | ? | 4% | -1% | -9 | 20%
O=C(CSc1nc2[nH]c(=O)cc(O)c2s1)Nc1nccs1 | 1% | 32µM* | -9% | 3% | 5 | -34%
CCN(CC)c1ccc(/C=N/NC(=S)NCc2ccco2)cc1 | i | 16µM* | 12% | 5% | 2 | -23%
COCCNC(=O)Cc1c(C)c2c(cc(C)c3c(C(C)(C)C)coc32)oc1=O | -1% | 14µM* | ? | -6% | -10 | 20%
O=C(c1cc2cc([N+](=O)[O-])ccc2oc1=O)N1CCN(c2ccccc2F)CC1 | · | · | · | · | 5 | ·
COc1ccc(Br)cc1CN(C)CC(=O)Nc1ccccc1Cl | 2% | 28µM* | ? | 2% | -1 | 3%
CCN(CC)c1ccc(C(=O)O)cc1 | -3% | -3% | 5% | -3% | -3 | 9%
Fc1ccccc1OCCSc1nc2ccccc2s1 | · | · | · | · | -2 | ·
COc1ccc(-n2nnnc2/C=C\Nc2ccccc2C(=O)c2ccccc2)cc1 | -6% | 3% | -2% | 0% | -7 | 3%
Cc1cccc(OC(=O)c2cc(-c3ccc4c(c3)OCCO4)on2)c1C | · | ? | · | 17% | 3 | 1%
Clc1ccc2c(Cl)cc[n+](CCC3CCCCC3)c2c1 | · | -6% | · | · | -36* | ·
N#Cc1ccccc1NC1=CC(=O)CC(c2ccccc2)C1 (stereo not given) | · | · | · | · | 4 | ·
Cc1ccc2c(c1)c1ncnc(N3CCN(c4ccccc4)CC3)c1n2C | 22% | 32µM* | 0% | 0% | -4 | 38%
